The values that follow come from PubChem BioAssay (EPA / NIEHS).

Where “and” joins values, the source holds several entries; their conditions need not be identical. Equal values may be shown once. Inconclusive results are not listed. Calls of active or inactive are those of the source. Rule for the calls: active = hit-call score of the fitted dose curve at least 0.9, where 1 is the maximum; inconclusive = response in the unintended direction; inactive = score below 0.9.

The target of test [1] is human CYP2C9, CYP2C9 (gene 1559) (UniProt P11712). The experiment in a line: NVS_ADME_hCYP2C9: NovaScreen (NVS) CYP450-related Enzyme Activity (ADME) Assay for human CYP2C9 (AID 2283108). The essentials:
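Recombinant human CYP2C9 expressed in SF9 cells, fluorogenic substrate, fluorescence read 0.75 h after dosing. Chemicals first run in duplicate at 10 uM, with actives followed in concentration series; loss of signal versus acetonitrile baseline.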

In test [2] the target is Cytochrome P450 3A4 (Homo sapiens) (UniProt P08684). The experiment in a line: NVS_ADME_hCYP3A4: NovaScreen (NVS) CYP450-related Enzyme Activity (ADME) Assay for human CYP3A4 (AID 2283110). Put shortly:
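Cell-free recombinant enzyme expressed in insect cells; fluorescent substrate turnover read after 0.33 h, acetonitrile as negative control. Primary screen in duplicate at 10 uM, actives then tested in concentration series.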

The target in test [3] is human Caspase 5 (CASP5), CASP5 (gene 838) (UniProt P51878). The experiment in a line: NVS_ENZ_hCASP5: NovaScreen (NVS) Enzymatic Assay for human Caspase 5 (CASP5) (AID 2283137). The essentials: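 E. coli-derived enzyme, cell-free, 2 h incubation, fluorescence intensity. 25 uM duplicate single-point; hits → concentration series to 50 uM. DMSO baseline, positive/negative controls on every plate.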
human Caspase 5 (CASP5), CASP5 (gene 838), sequence (P51878 whole entry, looked up): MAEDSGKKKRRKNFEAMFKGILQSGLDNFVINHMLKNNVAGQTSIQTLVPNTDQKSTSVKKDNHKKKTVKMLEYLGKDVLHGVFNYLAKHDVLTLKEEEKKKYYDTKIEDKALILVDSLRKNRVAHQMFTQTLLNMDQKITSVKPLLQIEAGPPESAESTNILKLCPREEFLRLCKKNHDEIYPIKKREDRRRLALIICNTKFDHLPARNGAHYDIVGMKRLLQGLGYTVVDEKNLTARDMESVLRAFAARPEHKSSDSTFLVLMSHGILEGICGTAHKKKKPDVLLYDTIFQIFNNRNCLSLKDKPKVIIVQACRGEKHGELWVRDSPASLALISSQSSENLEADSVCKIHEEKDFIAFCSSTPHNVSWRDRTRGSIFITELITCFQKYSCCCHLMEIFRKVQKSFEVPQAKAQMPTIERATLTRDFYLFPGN

Test [4] addresses human AKT serine/threonine Kinase 1 (AKT1), AKT1 (gene 207) (UniProt P31749). The experiment in a line: NVS_ENZ_hAKT1: NovaScreen (NVS) Enzymatic Assay for human AKT serine/threonine Kinase 1 (AKT1) (AID 2283138). The essentials: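 Recombinant AKT1, specific substrate, cell-free; 1 h; fluorescence intensity/electrophoretic mobility shift. Duplicate single-point 25 uM, then singleton CRC max 50 uM. DMSO = negative control/baseline; signal loss = inhibition.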

Test [5] concerns the target human AKT serine/threonine Kinase 2 (AKT2), AKT2 (gene 208) (UniProt P31751). Briefly: NVS_ENZ_hAKT2: NovaScreen (NVS) Enzymatic Assay for human AKT serine/threonine Kinase 2 (AKT2) (AID 2283141). The essentials:
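Cell-free fluorescence/electrophoretic mobility shift readout of recombinant human AKT2 activity, 1 h after chemical dosing. Duplicate primary screen at 25 uM, then singleton concentration-response up to 50 uM; loss of signal versus DMSO baseline.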

In test [6] the target is human Caspase 4 (CASP4), CASP4 (gene 837) (UniProt P49662). The experiment in a line: NVS_ENZ_hCASP4: NovaScreen (NVS) Enzymatic Assay for human Caspase 4 (CASP4) (AID 2283143). The essentials:
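The cell-free assay used E. coli-expressed enzyme with a fluorogenic substrate, read 2 h after dosing. Signal loss was scored versus DMSO. Screening was in duplicate at 25 uM, then singleton concentration-response up to 50 uM.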

The target of test [7] is human Elastase, ELANE (gene 1991) (UniProt P08246). Briefly: NVS_ENZ_hElastase: NovaScreen (NVS) Enzymatic Assay for human Elastase (AID 2283153). The essentials: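 Cell-free elastase from human neutrophils, 1.5 h after dosing, activity read by absorbance. Primary screen in duplicate at 25 uM; hits (e.g., 30% inhibition) rerun in singleton concentration-response up to 50 uM, fitted versus DMSO.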
human Elastase, ELANE (gene 1991), sequence (P08246 whole entry, looked up): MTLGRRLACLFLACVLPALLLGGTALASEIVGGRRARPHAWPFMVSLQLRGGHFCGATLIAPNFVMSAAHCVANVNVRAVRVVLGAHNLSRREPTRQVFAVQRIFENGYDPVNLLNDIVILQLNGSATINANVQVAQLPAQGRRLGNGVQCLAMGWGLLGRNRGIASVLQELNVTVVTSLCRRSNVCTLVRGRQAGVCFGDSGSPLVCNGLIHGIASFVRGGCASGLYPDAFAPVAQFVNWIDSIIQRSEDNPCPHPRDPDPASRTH

A further test deals with rat CYP3A1, gene 25642. The experiment in a line: NVS_ADME_rCYP3A1: NovaScreen (NVS) CYP450-related Enzyme Activity (ADME) Assay for rat CYP3A1 (AID 2283126). The essentials:
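Cell-free recombinant CYP assay with fluorescent substrate, read 0.5 h after dosing. Screened at 10 uM in duplicate, hits at up to 20 uM in concentration-response; loss of signal versus acetonitrile baseline.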

Test [8] addresses rat CYP3A2, Cyp3a2 (gene 266682) (UniProt P05183). Briefly: NVS_ADME_rCYP3A2: NovaScreen (NVS) CYP450-related Enzyme Activity (ADME) Assay for rat CYP3A2 (AID 2283128). Put shortly: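 Cell-free rat CYP3A2 enzyme assay with fluorescent substrate, read 0.5 h after dosing. Primary duplicate screen at 10 uM; actives run in concentration-response up to 20 uM, relative to acetonitrile baseline.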

The target of test [9] is human Casein Kinase 1-delta (CK1D), CSNK1D (gene 1453) (UniProt P48730). The experiment in a line: NVS_ENZ_hCK1D: NovaScreen (NVS) Enzymatic Assay for human Casein Kinase 1-delta (CK1D) (AID 2283148). Put shortly: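 Recombinant human CK1-delta, cell-free; fluorescent substrate with electrophoretic mobility-shift separation of product, read 1 h after dosing. Single 25 uM duplicate screen, then concentration-response up to 50 uM; loss of signal vs DMSO.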
human Casein Kinase 1-delta (CK1D), CSNK1D (gene 1453), sequence (P48730 whole entry, looked up): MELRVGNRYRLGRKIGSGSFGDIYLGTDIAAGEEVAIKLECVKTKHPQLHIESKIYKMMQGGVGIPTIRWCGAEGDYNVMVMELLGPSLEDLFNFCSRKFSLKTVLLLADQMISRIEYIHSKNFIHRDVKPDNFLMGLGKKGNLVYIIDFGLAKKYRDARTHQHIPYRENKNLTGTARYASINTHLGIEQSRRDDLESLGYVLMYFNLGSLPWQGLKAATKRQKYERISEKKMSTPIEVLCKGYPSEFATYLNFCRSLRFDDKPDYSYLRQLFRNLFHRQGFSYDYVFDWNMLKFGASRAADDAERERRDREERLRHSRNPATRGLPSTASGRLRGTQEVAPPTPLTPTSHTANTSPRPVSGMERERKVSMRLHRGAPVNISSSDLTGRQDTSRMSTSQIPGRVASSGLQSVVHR

In test [10] the target is human Beta-secretase (BACE), BACE1 (gene 23621) (UniProt P56817). The experiment in a line: NVS_ENZ_hBACE: NovaScreen (NVS) Enzymatic Assay for human Beta-secretase (BACE) (AID 2283140).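 Note: hits are inhibitors that reduce fluorescent substrate signal versus DMSO.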 Put shortly: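 Compounds were first tested in duplicate at 25 uM, then actives in concentration series, against recombinant BACE1 from SF9 cells. Enzyme activity was measured by fluorescence intensity 1 hour after dosing, with DMSO as negative control.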
human Beta-secretase (BACE), BACE1 (gene 23621), sequence (P56817 whole entry, looked up): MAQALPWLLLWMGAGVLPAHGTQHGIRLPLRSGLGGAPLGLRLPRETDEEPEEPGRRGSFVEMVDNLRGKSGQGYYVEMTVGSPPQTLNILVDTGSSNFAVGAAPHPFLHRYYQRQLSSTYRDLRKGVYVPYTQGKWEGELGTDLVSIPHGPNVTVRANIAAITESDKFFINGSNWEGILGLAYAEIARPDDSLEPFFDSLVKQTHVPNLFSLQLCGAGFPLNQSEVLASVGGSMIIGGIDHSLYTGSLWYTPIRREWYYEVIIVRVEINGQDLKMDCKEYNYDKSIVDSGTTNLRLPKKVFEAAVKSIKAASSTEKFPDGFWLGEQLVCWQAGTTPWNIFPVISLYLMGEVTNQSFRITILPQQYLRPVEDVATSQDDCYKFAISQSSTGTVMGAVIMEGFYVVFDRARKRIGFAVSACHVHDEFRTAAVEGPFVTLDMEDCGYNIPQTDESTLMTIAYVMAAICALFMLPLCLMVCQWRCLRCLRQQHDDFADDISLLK

A further test addresses Caspase-3 (Homo sapiens) (UniProt P42574). Briefly: NVS_ENZ_hCASP3: NovaScreen (NVS) Enzymatic Assay for human Caspase 3 (CASP3) (AID 2283139). The essentials:
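Recombinant human caspase-3 from E. coli with a fluorogenic substrate, read by fluorescence 1 h after dosing. Primary screen in duplicate at 25 uM. Actives (for example ≥30% inhibition) rerun as concentration-response up to 50 uM.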

Test [11] deals with human Caspase 8 (CASP8), CASP8 (gene 841) (UniProt Q14790). Briefly: NVS_ENZ_hCASP8: NovaScreen (NVS) Enzymatic Assay for human Caspase 8 (CASP8) (AID 2283146). The essentials:
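E. coli-expressed enzyme was used in a cell-free fluorogenic substrate assay read 1 h after dosing. Loss of signal was scored relative to DMSO, and the primary screen was run in duplicate at 25 uM.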

Test [12] addresses human Colony Stimulating Factor 1 Receptor (CSF1R), CSF1R (gene 1436) (UniProt P07333). The experiment in a line: NVS_ENZ_hCSF1R: NovaScreen (NVS) Enzymatic Assay for human Colony Stimulating Factor 1 Receptor (CSF1R) (AID 2283150). The essentials: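 Cell-free recombinant human CSF1R kinase with fluorescent substrate, product separated by electrophoretic mobility shift; read 1 h after dosing. Primary screen at 25 uM in duplicate, actives then in concentration-response up to 50 uM, relative to DMSO.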

rat CYP3A2, Cyp3a2 (gene 266682), sequence (P05183 whole entry, looked up): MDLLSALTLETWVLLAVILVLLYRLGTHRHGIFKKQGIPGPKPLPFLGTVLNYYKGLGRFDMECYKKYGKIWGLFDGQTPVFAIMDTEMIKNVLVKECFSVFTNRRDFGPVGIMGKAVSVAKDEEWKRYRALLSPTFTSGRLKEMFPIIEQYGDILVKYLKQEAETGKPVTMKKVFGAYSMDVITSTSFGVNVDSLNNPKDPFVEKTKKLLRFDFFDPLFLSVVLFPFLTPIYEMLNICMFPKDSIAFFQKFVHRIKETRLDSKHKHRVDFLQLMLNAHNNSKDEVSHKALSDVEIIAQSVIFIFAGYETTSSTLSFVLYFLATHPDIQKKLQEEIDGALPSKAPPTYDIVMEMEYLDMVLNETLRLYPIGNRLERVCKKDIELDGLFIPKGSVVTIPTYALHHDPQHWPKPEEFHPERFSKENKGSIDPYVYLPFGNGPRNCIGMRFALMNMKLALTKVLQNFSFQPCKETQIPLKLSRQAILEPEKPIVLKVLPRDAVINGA
human CYP2C9, CYP2C9 (gene 1559), sequence (P11712 whole entry, looked up): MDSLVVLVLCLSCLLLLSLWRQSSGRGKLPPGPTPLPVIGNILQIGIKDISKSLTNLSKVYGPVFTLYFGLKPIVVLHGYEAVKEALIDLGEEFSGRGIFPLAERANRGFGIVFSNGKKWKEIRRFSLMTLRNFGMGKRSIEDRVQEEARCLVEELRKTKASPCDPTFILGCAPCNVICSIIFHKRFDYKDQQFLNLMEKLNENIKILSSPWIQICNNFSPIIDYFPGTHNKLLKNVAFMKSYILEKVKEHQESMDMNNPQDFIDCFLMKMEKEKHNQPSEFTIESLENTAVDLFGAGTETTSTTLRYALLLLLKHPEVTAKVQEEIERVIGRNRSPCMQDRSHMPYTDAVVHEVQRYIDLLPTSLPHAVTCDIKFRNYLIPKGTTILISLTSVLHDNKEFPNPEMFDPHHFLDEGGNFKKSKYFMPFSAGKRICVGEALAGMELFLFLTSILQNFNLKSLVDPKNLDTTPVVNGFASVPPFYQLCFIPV
human Caspase 4 (CASP4), CASP4 (gene 837), sequence (P49662 whole entry, looked up): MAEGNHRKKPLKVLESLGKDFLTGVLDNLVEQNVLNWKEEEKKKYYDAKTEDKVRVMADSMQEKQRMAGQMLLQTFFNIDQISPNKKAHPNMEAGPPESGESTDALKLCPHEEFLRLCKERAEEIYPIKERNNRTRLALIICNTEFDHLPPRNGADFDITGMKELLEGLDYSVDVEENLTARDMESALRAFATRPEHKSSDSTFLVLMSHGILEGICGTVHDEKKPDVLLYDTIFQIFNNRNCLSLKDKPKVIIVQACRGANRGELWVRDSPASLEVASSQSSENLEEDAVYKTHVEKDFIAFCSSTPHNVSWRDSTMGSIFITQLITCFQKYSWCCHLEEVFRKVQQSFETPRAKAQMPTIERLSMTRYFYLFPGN
Cytochrome P450 3A4 (Homo sapiens), sequence (P08684 whole entry, looked up): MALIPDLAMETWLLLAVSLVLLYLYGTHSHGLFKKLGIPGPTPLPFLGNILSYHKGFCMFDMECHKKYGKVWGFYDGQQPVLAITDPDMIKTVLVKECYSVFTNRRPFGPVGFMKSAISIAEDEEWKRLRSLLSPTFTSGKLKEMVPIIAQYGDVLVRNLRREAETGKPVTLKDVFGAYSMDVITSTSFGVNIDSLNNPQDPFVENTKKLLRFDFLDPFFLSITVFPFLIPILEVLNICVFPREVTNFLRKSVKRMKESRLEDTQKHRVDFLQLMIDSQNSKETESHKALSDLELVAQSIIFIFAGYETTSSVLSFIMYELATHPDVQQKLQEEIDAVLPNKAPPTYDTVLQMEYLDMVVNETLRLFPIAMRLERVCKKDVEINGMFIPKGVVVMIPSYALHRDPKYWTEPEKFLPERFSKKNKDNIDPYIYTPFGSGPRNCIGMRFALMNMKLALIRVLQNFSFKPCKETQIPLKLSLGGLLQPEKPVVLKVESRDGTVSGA
human AKT serine/threonine Kinase 1 (AKT1), AKT1 (gene 207), sequence (P31749 whole entry, looked up): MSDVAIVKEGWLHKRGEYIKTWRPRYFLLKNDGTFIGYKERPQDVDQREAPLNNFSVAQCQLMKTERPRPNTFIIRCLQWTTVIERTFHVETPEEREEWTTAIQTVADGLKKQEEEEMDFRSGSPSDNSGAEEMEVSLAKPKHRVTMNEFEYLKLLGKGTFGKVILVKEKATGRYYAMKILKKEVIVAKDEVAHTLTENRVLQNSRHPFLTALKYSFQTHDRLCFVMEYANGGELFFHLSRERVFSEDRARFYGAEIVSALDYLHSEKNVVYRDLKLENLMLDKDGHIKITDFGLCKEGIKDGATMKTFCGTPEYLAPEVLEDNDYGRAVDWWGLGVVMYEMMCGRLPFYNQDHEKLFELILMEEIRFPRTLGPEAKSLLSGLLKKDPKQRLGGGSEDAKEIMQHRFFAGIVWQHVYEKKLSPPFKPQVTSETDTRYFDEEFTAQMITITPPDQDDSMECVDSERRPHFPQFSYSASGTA
human AKT serine/threonine Kinase 2 (AKT2), AKT2 (gene 208), sequence (P31751 whole entry, looked up): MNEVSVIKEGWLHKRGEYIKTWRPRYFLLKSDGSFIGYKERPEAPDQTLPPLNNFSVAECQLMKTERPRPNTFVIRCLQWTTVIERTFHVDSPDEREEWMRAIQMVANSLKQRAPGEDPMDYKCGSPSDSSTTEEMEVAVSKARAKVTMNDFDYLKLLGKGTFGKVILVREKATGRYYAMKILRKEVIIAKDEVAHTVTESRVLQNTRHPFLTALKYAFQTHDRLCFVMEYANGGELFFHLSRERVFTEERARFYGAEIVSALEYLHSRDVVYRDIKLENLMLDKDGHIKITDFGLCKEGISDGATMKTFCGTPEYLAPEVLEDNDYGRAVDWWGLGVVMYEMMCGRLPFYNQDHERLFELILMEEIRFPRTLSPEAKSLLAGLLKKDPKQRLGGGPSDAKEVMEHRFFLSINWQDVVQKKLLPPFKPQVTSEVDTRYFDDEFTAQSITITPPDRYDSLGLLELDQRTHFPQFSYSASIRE
human Caspase 8 (CASP8), CASP8 (gene 841), sequence (Q14790 whole entry, looked up): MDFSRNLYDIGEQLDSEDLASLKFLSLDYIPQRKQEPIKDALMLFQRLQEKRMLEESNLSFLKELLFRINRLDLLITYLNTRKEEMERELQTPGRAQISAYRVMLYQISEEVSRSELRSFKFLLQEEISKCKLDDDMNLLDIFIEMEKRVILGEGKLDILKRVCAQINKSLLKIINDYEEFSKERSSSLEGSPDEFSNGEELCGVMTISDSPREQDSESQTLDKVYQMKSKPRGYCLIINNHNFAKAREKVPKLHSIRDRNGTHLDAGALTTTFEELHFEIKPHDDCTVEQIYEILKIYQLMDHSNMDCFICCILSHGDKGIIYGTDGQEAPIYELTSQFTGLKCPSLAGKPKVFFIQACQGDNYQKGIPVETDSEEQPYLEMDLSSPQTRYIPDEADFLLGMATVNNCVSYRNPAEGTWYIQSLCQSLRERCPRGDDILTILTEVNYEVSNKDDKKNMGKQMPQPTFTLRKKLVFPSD

Regarding `Clc1ccccc1C(c1ccccc1)(c1ccccc1)n1ccnc1`, the AC50 in [1] was 0.585 µM (active).
In the case of `CCCCCCCCOC(=O)c1cc(O)c(O)c(O)c1`, the AC50 in test [1] was 7.75 µM (active); in [2], 15.4 µM (active); in test [3], 25.4 µM (active); in [7], 12.5 µM (active). The call in test [4], in test [5] and in test [6] was inactive.
As to `O=c1c(-c2ccc(O)cc2)coc2cc(O)cc(O)c12`, the AC50 is 8.92 µM (active) and 5.71 µM (active) in the test on rat CYP3A1, gene 25642; 995 nM (active) and 815 nM (active) and 5.56 µM (active) in test [8].
For `O=C1c2ccccc2C(=O)N1CCc1noc(-c2ccc(CN3CCCCCC3)s2)n1`, the AC50 in test [1] was 5.62 µM (active). Also, the result in test [2] and in [9] was inactive.
On to `CCN(CC)C(=O)c1cc(S(=O)(=O)Cc2ccccc2)c(N2CCC(c3ccccc3)CC2)cc1N(CC)CCN(C)C`, for which the figures for the AC50 in [1] and in test [2] were 12.5 µM (active) and 4.11 µM (active), respectively. In addition, the molecule was classed as inactive in test [6].
`CCCCOC(=O)c1ccc(O)cc1`: in test [1], the AC50 was 7.15 µM (active). Further, the outcome in test [10] was inactive.
As for `CCN(Cc1cccc(S(=O)(=O)O)c1)c1ccc(C(=C2C=CC(=[N+](CC)Cc3cccc(S(=O)(=O)O)c3)C=C2)c2ccccc2S(=O)(=O)[O-])cc1`, the AC50 in [1] is 4.22 µM (active); in [3] it was 5.36 µM (active); in [10], 14.8 µM (active); in [6], 4.96 µM (active); in test [12], 2.94 µM (active); in test [7], 3.18 µM (active). Moreover, the molecule was called inactive (with Caspase-3 (Homo sapiens); in [11]; in test [9]).
Consider `CN(C[C@@H](CC[N+]12CCC(C3CCCCC3)(CC1)CC2)c1ccc(Cl)c(Cl)c1)C(=O)c1cc(C(F)(F)F)cc(C(F)(F)F)c1`, for which the AC50 was 7.68 µM (active) in test [1] and 29.9 µM (active) in [10]. The molecule was called inactive in test [9].
For `NCc1cccc(C2CCN(C(=O)c3ccc(C#Cc4ccccc4F)o3)CC2)c1`, the figures for the AC50 in test [1], in [2] and in test [10] were 0.112 µM (active), 10 µM (active) and 41.8 µM (active), respectively.
With `CC(C)(O)c1ccc(CNC(=O)c2cccnc2Oc2ccc3nonc3c2)cc1`, the AC50 in test [1] is 13 µM (active). Besides, in test [4], the molecule was called inactive.
On to `CN(C)C(=O)C1(N2CCCCC2)CCN(CC[C@@]2(c3ccc(Cl)c(Cl)c3)CN(C(=O)c3ccccc3)CCO2)CC1`, for which the AC50 in test [1] was 1.17 µM (active); in test [2], 0.586 µM (active); in test [7], 19 µM (active). Moreover, the outcome in test [10] was inactive.
